Screen size: about 5,500 compounds; about 2,000 (36%) were called active. Not shown: some 18% with an inconclusive outcome. This is one part of the list. A number with no mark means an inactive call. Rule as the data show it: active = normalized growth mostly below about 0.91 (no sharp cut-off); inconclusive = no clear call, values can overlap the other calls; inactive = mostly above about 0.92.
Assay: chemical genetic growth profiling, strain panel (AID 1159580);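 also: tested at 20 µM; growth read once vehicle control cultures reached saturation at 30 °C; 1 = growth at the plate median or of vehicle wells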
Details: S. cerevisiae deletion strains, growth OD
[1] = locus YAL013W, strain DEP1, stronger effect = lower value
[2] = locus YAL040C, strain CLN3, stronger effect = lower value
[3] = locus YCL061C, strain MRC1 (second series), stronger effect = lower value
[4] = locus YDR363W, strain ESC2, stronger effect = lower value
[5] = locus YER002W, strain NOP16, stronger effect = lower value
[6] = locus YMR263W, strain SAP30, stronger effect = lower value
[7] = locus YMR307W, strain GAS1, stronger effect = lower value
[8] = locus YNL153C, strain GIM3, stronger effect = lower value
[9] = locus YNL175C, strain NOP13, stronger effect = lower value
[10] = locus YNL197C, strain WHI3, stronger effect = lower value
[11] = locus YNL224C, strain SQS1, stronger effect = lower value
[12] = locus YNL322C, strain KRE1, stronger effect = lower value
[13] = locus YOR083W, strain WHI5 (second series), stronger effect = lower value
[14] = locus YPL055C, strain LGE1, stronger effect = lower value
[15] = locus YPL241C, strain CIN2, stronger effect = lower value
[16] = locus YDR150W, strain NUM1, stronger effect = lower value
[17] = locus YGR078C, strain PAC10, stronger effect = lower value

SMILES: NCC1(CC(=O)O)CCCCC1
- normalized growth [1]: 1
- normalized growth [2]: 0.991
- normalized growth [3]: 1.01
- normalized growth [4]: 0.995
- normalized growth [5]: 1.01
- normalized growth [6]: 0.999
- normalized growth [7]: 0.99
- normalized growth [8]: 1.02
- normalized growth [9]: 1.01
- normalized growth [10]: 1.01
- normalized growth [11]: 1.02
- normalized growth [12]: 0.998
- normalized growth [13]: 0.977
- normalized growth [14]: 0.999

SMILES: C[N+]1(C)C2CCC1CC(OC(=O)c1c[nH]c3ccccc13)C2 (centres undefined)
- normalized growth [1]: 1.02
- normalized growth [2]: 1.06
- normalized growth [3]: 0.996
- normalized growth [4]: 1
- normalized growth [5]: 0.974
- normalized growth [6]: 0.997
- normalized growth [7]: 1.01
- normalized growth [9]: 0.973
- normalized growth [10]: 1.01
- normalized growth [11]: 1.02
- normalized growth [12]: 1
- normalized growth [13]: 0.978
- normalized growth [14]: 1
- normalized growth [15]: 1

SMILES: CCSC(=N)N
- normalized growth (locus YAL021C, strain ccr4, stronger effect = lower value): 1.03
- normalized growth (locus YAL026C, strain drs2, stronger effect = lower value): 1.01
- normalized growth (locus YAL030W, strain snc1, stronger effect = lower value): 1.01
- normalized growth [2]: 1.12 [resistant] (active)
- normalized growth (locus YBL061C, strain skt5, stronger effect = lower value): 1.02
- normalized growth (locus YBR009C, strain hhf1, stronger effect = lower value): 1.01
- normalized growth (locus YBR023C, strain chs3, stronger effect = lower value): 1.02
- normalized growth (locus YBR171W, strain sec66, stronger effect = lower value): 1.02
- normalized growth (locus YBR231C, strain swc5, stronger effect = lower value): 1.01
- normalized growth (locus YBR279W, strain paf1, stronger effect = lower value): 1.01
- normalized growth (locus YCL011C, strain gbp2, stronger effect = lower value): 1.02
- normalized growth (locus YCL016C, strain dcc1, stronger effect = lower value): 1.01
- normalized growth [3]: 1
- normalized growth (locus YCL061C, strain MRC1, stronger effect = lower value): 1.01
- normalized growth (locus YCL069W, strain vba3, stronger effect = lower value): 1.01
- normalized growth (locus YCR088W, strain abp1, stronger effect = lower value): 1.02
- normalized growth (locus YDL005C, strain med2, stronger effect = lower value): 1.03
- normalized growth (locus YDL040C, strain nat1, stronger effect = lower value): 1.02
- normalized growth (locus YDR001C, strain nth1, stronger effect = lower value): 1.01
- normalized growth (locus YDR069C, strain doa4, stronger effect = lower value): 1.01
- normalized growth (locus YDR137W, strain rgp1, stronger effect = lower value): 1.01
- normalized growth [16]: 1.01
- normalized growth (locus YDR159W, strain sac3, stronger effect = lower value): 1.05
- normalized growth (locus YDR195W, strain ref2): 1.01
- normalized growth (locus YDR297W, strain sur2, stronger effect = lower value): 1.02
- normalized growth (locus YDR334W, strain swr1, stronger effect = lower value): 1.01
- normalized growth (locus YDR335W, strain msn5, stronger effect = lower value): 1.02
- normalized growth [4]: 1.01
- normalized growth (locus YDR392W, strain spt3, stronger effect = lower value): 0.975
- normalized growth (locus YEL003W, strain gim4, stronger effect = lower value): 1.01
- normalized growth (locus YEL037C, strain rad23, stronger effect = lower value): 1.01
- normalized growth (locus YEL061C, strain CIN8 (second series), stronger effect = lower value): 1.01
- normalized growth [5]: 0.999
- normalized growth (locus YER015W, strain faa2, stronger effect = lower value): 1.01
- normalized growth (locus YER016W, strain bim1, stronger effect = lower value): 1.02
- normalized growth (locus YER111C, strain swi4, stronger effect = lower value): 1.02
- normalized growth (locus YER155C, strain BEM2 (second series), stronger effect = lower value): 1.05
- normalized growth (locus YFR010W, strain ubp6, stronger effect = lower value): 1.01
- normalized growth (locus YGL167C, strain pmr1, stronger effect = lower value): 1.03
- normalized growth (locus YGL173C, strain kem1, stronger effect = lower value): 1.01
- normalized growth (locus YGL227W, strain vid30, stronger effect = lower value): 1.02
- normalized growth (locus YGL240W, strain doc1, stronger effect = lower value): 1.02
- normalized growth (locus YGL253W, strain hxk2, stronger effect = lower value): 1.02
- normalized growth [17]: 1.02
- normalized growth (locus YGR229C, strain SMI1, stronger effect = lower value): 1.04
- normalized growth (locus YHR013C, strain ard1, stronger effect = lower value): 1
- normalized growth (locus YHR027C, strain rpn1, stronger effect = lower value): 1.02
- normalized growth (locus YHR142W, strain chs7, stronger effect = lower value): 1.03
- normalized growth (locus YJL092W, strain hpr5, stronger effect = lower value): 1.01
- normalized growth (locus YJL095W, strain BCK1 (second series), stronger effect = lower value): 1.01
- normalized growth (locus YJL115W, strain asf1, stronger effect = lower value): 1.02
- normalized growth (locus YJL129C, strain trk1, stronger effect = lower value): 1.04
- normalized growth (locus YJL154C, strain vps35, stronger effect = lower value): 1.01
- normalized growth (locus YJL164C, strain tpk1, stronger effect = lower value): 1.01
- normalized growth (locus YJL166W, strain qcr8, stronger effect = lower value): 1.02
- normalized growth (locus YJL187C, strain SWE1, stronger effect = lower value): 1.01
- normalized growth (locus YKL160W, strain elf1, stronger effect = lower value): 1.02
- normalized growth (locus YKR026C, strain gcn3, stronger effect = lower value): 1.01
- normalized growth (locus YKR091W, strain srl3, stronger effect = lower value): 1.01
- normalized growth (locus YLL001W, strain dnm1, stronger effect = lower value): 1.02
- normalized growth (locus YLL026W, stronger effect = lower value): 1.01
- normalized growth (locus YLL041C, strain sdh2, stronger effect = lower value): 1.02
- normalized growth (locus YLR027C, strain aat2, stronger effect = lower value): 1.01
- normalized growth (locus YLR221C, strain rsa3, stronger effect = lower value): 1.01
- normalized growth (locus YLR258W, strain gsy2, stronger effect = lower value): 1.01
- normalized growth (locus YLR262C, strain YPT6 (second series), stronger effect = lower value): 1.02
- normalized growth (locus YLR320W, strain mms22, stronger effect = lower value): 1.03
- normalized growth (locus YLR342W, strain FKS1, stronger effect = lower value): 1.02
- normalized growth (locus YLR357W, strain rsc2, stronger effect = lower value): 1.01
- normalized growth (locus YLR370C, strain arc18, stronger effect = lower value): 1.02
- normalized growth (locus YLR384C, strain iki3, stronger effect = lower value): 1.02
- normalized growth (locus YML120C, strain ndi1, stronger effect = lower value): 1.01
- normalized growth (locus YMR058W, strain fet3, stronger effect = lower value): 1.02
- normalized growth (locus YMR125W, strain sto1, stronger effect = lower value): 1.01
- normalized growth (locus YMR129W, stronger effect = lower value): 1.02
- normalized growth (locus YMR205C, strain PFK2, stronger effect = lower value): 0.998
- normalized growth (locus YMR231W, strain pep5, stronger effect = lower value): 1.01
- normalized growth [6]: 1.01
- normalized growth [7]: 1.03
- normalized growth (locus YNL071W, strain lat1, stronger effect = lower value): 1.02
- normalized growth [8]: 1.03
- normalized growth [9]: 0.988
- normalized growth [10]: 0.992
- normalized growth (locus YNL209W, strain ssb2, stronger effect = lower value): 1.01
- normalized growth [11]: 1.01
- normalized growth (locus YNL248C, strain rpa49, stronger effect = lower value): 1.02
- normalized growth (locus YNL322C, strain KRE1 (second series), stronger effect = lower value): 1.02
- normalized growth [12]: 1.01
- normalized growth (locus YNR049C, strain mso1, stronger effect = lower value): 1.01
- normalized growth (locus YOR001W, strain rrp6, stronger effect = lower value): 1.02
- normalized growth (locus YOR070C, strain gyp1, stronger effect = lower value): 1.01
- normalized growth (locus YOR080W, strain dia2, stronger effect = lower value): 1.03
- normalized growth [13]: 0.995
- normalized growth (locus YOR083W, strain WHI5, stronger effect = lower value): 1.03
- normalized growth (locus YOR106W, strain vam3, stronger effect = lower value): 1.04
- normalized growth (locus YOR265W, strain rbl2, stronger effect = lower value): 1.01
- normalized growth (locus YOR270C, strain vph1, stronger effect = lower value): 1.07
- normalized growth (locus YOR290C, strain snf2, stronger effect = lower value): 0.96
- normalized growth (locus YPL051W, strain arl3, stronger effect = lower value): 1.02
- normalized growth [14]: 1.17 [resistant] (active)
- normalized growth (locus YPL078C, strain atp4, stronger effect = lower value): 1.02
- normalized growth (locus YPL106C, strain sse1, stronger effect = lower value): 1.04
- normalized growth (locus YPL240C, strain hsp82, stronger effect = lower value): 1.02

SMILES: CSC(=N)N
- normalized growth [2]: 0.992
- normalized growth [3]: 1.01
- normalized growth [16]: 1.01
- normalized growth [4]: 1.02
- normalized growth [5]: 0.984
- normalized growth [17]: 1.01
- normalized growth [7]: 1.01
- normalized growth [8]: 1.01
- normalized growth [9]: 1.01
- normalized growth [10]: 1
- normalized growth [11]: 1
- normalized growth [13]: 1.01
- normalized growth [15]: 1.01

Reference: PubChem BioAssay AID1159580 (chemical genetic matrix, 2015)
